TGFb inhibitor – qHTS for Inhibitors of TGF-b | HepG2 CAGA-GFP TGF-b/SMAD3 reporter, GFP fluorescence, 18 h; TGF-beta stimulated, 500 pg/mL final | Potency, µM (top dose mostly 46.1 µM), inactives show top-dose activity, negative = inhibition, actives largely listed as inhibitors | 410,000 compounds, 1.2% hits | AID 588855, 2011; further: on the % scale 0 is the no-effect control and ±100 the full control effect; nearly all actives have a fitted effect of over 65% in size
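Cell-based qHTS in HEPG2 carrying a CAGA-GFP Smad reporter; compounds added before 500 pg/mL final TGF-beta, 18 h incubation at 37 degrees C, GFP fluorescence quantified per cell by imaging cytometry.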
Nrf2 inh – Nrf2 qHTS screen for inhibitors. A549 ARE-Fluc reporter, luciferase luminescence, 18-24 h. Potency, µM (titrated, usually from 46 µM), for the others: at the top dose activity change, negative = inhibition, usual class: inhibitors. 360,000 compounds, 2.1% hits. AID 504444, 2011; further: on the % scale 0 is the no-effect control and ±100 the full control effect; nearly all actives have a fitted effect of over 60% in size
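Quantitative HTS in A549 cells stably bearing an antioxidant response element-firefly luciferase construct. Inhibition of Nrf2-driven transcription was scored by luminescence after 18-24 h of compound exposure at 37 °C.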
ATXN2 expr inh – Primary qHTS for Inhibitors of ATXN expression. Potency, µM (titrated, usually from 57 µM), without a hit: at the highest dose activity change, negative = inhibition, most hits filed as inhibitors. 360,000 compounds, 0.72% hits. HEK-293 ATXN2-luciferase reporter, luminescence, 24 h. AID 1745845, 2022; further: on the % scale 0 is the no-effect control and ±100 the full control effect; nearly all actives have a fitted effect of over 55% in size
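ATXN2-luciferase reporter cells (luciferase flanked by upstream and downstream ATXN2 gene portions) were treated 24 h at 37 °C with compounds at up to 57 uM. SteadyGlo luminescence gave expression; GF-AFC fluorescence gave viability.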
S2 tox – Viability Counterscreen for Primary qHTS for Inhibitors of ATXN expression. S2 cells (HEK-293 line with an ATXN2-luciferase reporter) viability, CellTiter-Fluor protease fluorescence, 24 h. Potency, µM (highest dose often 56.7 µM), most hits filed as cytotoxic. 400,000 compounds, 0.49% hits; further: nearly all actives have a fitted effect of over 40% in size
A549 viability – Nrf2 qHTS screen for inhibitors: counterscreen for cytotoxicity; 390,000 compounds, 0.16% hits; A549 ARE-Fluc cells, CellTiter-Fluor viability, 18-24 h; Potency, µM (titrated, usually from 46 µM), without a hit: at the highest dose activity change, negative = cytotoxicity, most hits filed as inhibitors; further: on the % scale 0 is the no-effect control and ±100 the full control effect
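A549 ARE_Fluc cells in 5% FBS OPTI-MEM were exposed to compounds in concentration-response for 18-24 h at 37 deg C. Viability was read by CellTiter-Fluor fluorescence (Ex 405/Em 525) after 30 min, before the luciferase read.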
HepG2 tox – qHTS for Inhibitors of TGF-b: Cytotox Counterscreen. HepG2 CAGA-GFP viability, ATP luminescence, 18 h. Potency, µM (series often up to 46.1 µM), for the others: at the highest dose activity change, negative = cytotoxicity, actives largely listed as cytotoxic. 410,000 compounds, 0.76% hits. AID 588856, 2011
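HepG2 CAGA-GFP cells (1000/well, DMEM with 1% FBS) received compound, then TGF-beta at 500 pg/mL final, and were incubated 18 hours at 37 degrees C. Viability was read by CellTiter-Glo luminescence. Media-only wells were set as complete cell-killing and DMSO as no toxicity.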
The depositor's hits bear a star; i = inactive; ? = inconclusive; nt = not tested or not shown; ! = not active in a repeat; [ ] = dose if it differs, or a comment. The list is not random: actives were taken first. Their share in the collection is about 3.8%. The call rests on the fitted dose curve; in most records, active means well fitted curve in the direction sought with a large enough effect; inconclusive means small, poorly fitted or top-dose-only effect, or another doubt; inactive means no such curve, though single readings can be large; an effect the other way counts as inactive or inconclusive. Potency means the concentration at half of the fitted maximal effect.

SMILES	TGFb inhibitor	Nrf2 inh	ATXN2 expr inh	S2 tox	A549 viability	HepG2 tox
COc1ccc(C2=Nn3c(nnc3-c3ccccc3F)SC2)cc1OC1CCCC1	13µM*	?	-58%	?	-24%	-67%
Cc1ccc(NS(=O)(=O)c2ccc3c(c2)[C@H]2C=CC[C@H]2[C@@H](c2ccc(F)cc2)N3)cc1C	8.9µM*	-20%	-19%	i	-11%	-22%
COc1ccc(/C=N/NC(=O)COc2cc(C)cc(C)c2)cc1COC(C)=O	29%	10%	-16%	i	-2%	-10%
Cc1ccc(NC(=O)c2cccc(OCc3c(C)noc3C)c2)c(C)c1	-17%	?	1%	i	-1%	-4%
C#CCN(C[C@@H]1[C@@H](OC(=O)Nc2cccs2)[C@@H](OC(=O)Nc2cccs2)Cn2c(=O)ccc(=O)n21)S(=O)(=O)c1ccc(C)cc1	5.6µM*	nt	3.5µM*	3.5µM*	nt	5µM*
CCCCN1C(C(=O)c2ccccc2)=C(OC(=O)CC)c2ccccc2S1(=O)=O	?	21µM*	?	?	?	-45%
CCOc1ccc(Nc2c(S(=O)(=O)c3ccccc3)cnc3ccc(CC)cc23)cc1	11µM*	?	?	?	-30%	-27%
Cc1ccc(S(=O)(=O)c2ncccc2[N+](=O)[O-])cc1	2.5µM*	-26%	nt	5µM*	-3%	-12%
COc1cc(/C=C2/SC(=S)N(CC(=O)NNC(=O)c3ccc(F)cc3)C2=O)cc(OC)c1OC	-1%	nt	nt	i	nt	-12%
COc1ccc(Cn2c(C(=O)O)c(CNCCc3ccccc3Cl)c3ccc(C)cc32)cc1	?	?	?	18µM*	?	-31%
CC(C)(C)c1cc(OC(=O)C2CCCC2)ccc1O	?	-18%	-11%	i	-15%	-54%
CCCCCC(=O)N1CC2(CC)CN(C(=O)CCCCC)CC(CC)(C1)C2=O	-22%	6%	-22%	?	-5%	-1%
O=C(CC(Nc1ccccc1)C(=O)O)c1ccccc1 (centres undefined)	-5%	?	124%	i	-5%	-3%
Cc1ccc(C)c(C(=O)c2ccccc2NC(=O)c2ccccn2)c1	-17%	-24%	-3%	i	-3%	-11%
CC(=O)c1cccc(NC(=O)CSc2nnc(C(C)N(C)C)n2Cc2ccccc2)c1 (centres undefined)	-1%	-3%	0%	i	1%	1%
Cc1ccc(-n2c(SCC(=O)N3CC(=O)Nc4ccccc43)nc3ccccc3c2=O)cc1	1%	?	-16%	i	-1%	-18%
CC#CC(=O)NCC1(N(C)Cc2ccccc2)Cc2ccccc2C1	-25%	-10%	-2%	i	-5%	-9%
CSc1ccc(CCNC(=O)c2ccc(-c3nc(COc4ccc(C)cc4)c(C)o3)cc2)cc1	-13%	17%	9%	i	4%	12%
Cc1ccc(C)c(NC(=O)CN(C)C(=O)c2ccc3[nH]c4c(c3c2)CC(C)CC4)c1 (centres undefined)	?	18µM*	-34%	i	?	-34%
CC(=O)c1ccc(NC(=O)N2CCN(c3cccc(Cl)c3)CC2)cc1	-13%	9.2µM*	-7%	i	-7%	-16%
COC(=O)c1cc(NC(=O)Nc2cccc(Cl)c2)ccc1Cl	16µM*	?	?	i	-25%	-90%
CCc1[nH]c(C(=O)O)c(C)c1C(=O)OC	13%	2%	2%	i	-6%	17%
COc1cccc(NC(=O)c2sc(NC(=O)c3ccncc3)nc2C)c1	-26%	12µM*	nt	i	0%	-23%
N#CC(C#N)=C1SC(=Nc2ccccc2)C(=Nc2ccccc2)N1c1ccccc1	-3%	-25%	27µM*	27µM*	-17%	11%
CCn1c(COc2ccc(Cl)cc2)nnc1SC1CCc2ccccc2C1=O (centres undefined)	13%	26µM*	-25%	i	0%	1%
SMILES	TGFb inhibitor	Nrf2 inh	ATXN2 expr inh	S2 tox	A549 viability	HepG2 tox
O=C(Nc1ccccc1C(=O)Nc1nnc(C(F)(F)F)s1)c1ccccc1	?	?	?	?	13µM*	-43%
COc1cc(NC(C)CCCN)c2ncccc2c1 (centres undefined)	?	-16%	?	13µM*!	-5%	-55%
COc1ccc(Cl)cc1NC(=O)Cn1nc(C(F)(F)F)c2c1CCCC2	13µM*	?	-30%	?	-1%	-30%
CCCc1nc2cccnc2n1C1CCN(C(=O)CC2NC(=O)c3ccccc32)CC1 (centres undefined)	nt	nt	nt	i	nt	nt
Cc1[nH]nc2c1C(c1ccco1)C(C#N)=C(N)O2 (centres undefined)	-10%	?	8%	i	3%	-9%
Cc1cccc(NC(=O)CSc2nc3ccccc3c3nc(CCc4c(C)n[nH]c4C)nn23)c1	?	10µM*	32µM*!	16µM*	?	-11%
CCOc1ccccc1N=C1SC(CC(=O)Nc2ccc(OC)cc2OC)C(=O)N1CCC1=CCCCC1 (centres undefined)	-6%	-23%	7%	i	1%	16%
Cc1nn(-c2ccccc2)c2nc(-c3cccs3)cc(C(=O)NN)c12	10µM*	14%	?	i	1%	-29%
Cc1ccc(-c2nn(-c3cccc([N+](=O)[O-])c3)c3c2cnc2ccc(F)cc23)cc1	2%	nt	14%	i	-2%	-10%
CCOC(=O)c1c(-c2ccc(F)cc2)csc1/N=C/N(C)C	15%	16µM*	-17%	i	?	-25%
Cc1ccccc1CNC(=O)c1ccc2nc(SCc3ccc(F)cc3)n(C)c2c1	-15%	?	-4%	i	-1%	-11%
CCCCCCCCCCC[N+](C)(C)CC/C=C1/c2ccccc2Sc2ccc(Cl)cc21	?	-12%	nt	11µM*	-5%	20µM*
CCOC(=O)c1cccc(NC(=O)COc2ccc([N+](=O)[O-])cc2)c1	-14%	26µM*	-9%	i	-10%	-8%
COc1ccccc1CNC(=O)C1CCN(C2=NS(=O)(=O)C(c3ccc(C)c(C)c3)=C2C)CC1	?	nt	-34%	i	-6%	-59%
CCOC(=O)c1c(NC(=O)COC(=O)CCCOc2ccc(OC)cc2)sc(C(=O)N(C)C)c1C	12%	20%	1%	i	9%	-5%
CCCn1nnc(NCc2ccc(OCc3cccs3)c(OC)c2)n1	-1%	8.2µM*	0%	i	nt	2%
C=Cc1cc2c(s1)c1cnn(Cc3ccccc3F)c(=O)c1n2C	nt	-4%	nt	nt	-5%	nt

Source: PubChem
